This is an account of results in PubChem BioAssay (NCATS).

Test [1] concerns the target Glutaminase kidney isoform, mitochondrial (Homo sapiens) (UniProt O94925). Nature of the test: qHTS for Inhibitors of Glutaminase (GLS): LOPAC Validation (AID 624146). Note: nearly all actives have a fitted effect of over 60% in size. Note: potency is the fitted concentration of half-maximal effect. The following applies: glutaminase enzyme activity inhibition; series mostly up to 46.1 µM. Put shortly:
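Two-point fluorescence kinetic (t0, 30 min RT) for hKGA; glutamate detected via glutamate oxidase–HRP–Amplex Red. Substrate: 1 mM L-glutamine solution; buffer 45 mM KH2PO4, pH 8.2.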
A general note: In qHTS, concentration-response curves come from the screen itself.

Test [2] can be described thus: qHTS of Trypanosoma Brucei Inhibitors: LOPAC Validation (AID 624147). Note: potency is the fitted concentration of half-maximal effect. The following applies: purified enzyme assay, luminescence, 45 min; series mostly up to 57.5 µM. Put shortly:
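Assay buffer: 50 mM TEA pH 7.2, 100 mM KCl, 10 mM MgCl2, 0.05% BSA, 0.01% Tween-20. Pyruvate kinase from T. brucei plus substrate met compound, then ADP (130 uM final). Luminescence was read post 45 min RT.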

The target in test [3] is Glucagon-like peptide 1 receptor (Homo sapiens) (UniProt P43220). Nature of the test: qHTS of GLP-1 Receptor Agonists: LOPAC Validation (AID 624148).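 Note: luminescence from a luciferase reporter switched on by cAMP; higher luminescence signal means agonism.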 To be noted: GLP-1R agonist cell assay; series mostly up to 46.1 µM. The method, boiled down: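 Agonism scored as increased luciferase luminescence driven by cAMP in HEK293 clones carrying GLP-1R. Cells settled 12 hours, received compound for 4-6 hr at 37 deg C, 5% CO2, and were read after 12 min detection reagent at RT.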
Sequence of Glucagon-like peptide 1 receptor (Homo sapiens) (P43220 whole entry, looked up): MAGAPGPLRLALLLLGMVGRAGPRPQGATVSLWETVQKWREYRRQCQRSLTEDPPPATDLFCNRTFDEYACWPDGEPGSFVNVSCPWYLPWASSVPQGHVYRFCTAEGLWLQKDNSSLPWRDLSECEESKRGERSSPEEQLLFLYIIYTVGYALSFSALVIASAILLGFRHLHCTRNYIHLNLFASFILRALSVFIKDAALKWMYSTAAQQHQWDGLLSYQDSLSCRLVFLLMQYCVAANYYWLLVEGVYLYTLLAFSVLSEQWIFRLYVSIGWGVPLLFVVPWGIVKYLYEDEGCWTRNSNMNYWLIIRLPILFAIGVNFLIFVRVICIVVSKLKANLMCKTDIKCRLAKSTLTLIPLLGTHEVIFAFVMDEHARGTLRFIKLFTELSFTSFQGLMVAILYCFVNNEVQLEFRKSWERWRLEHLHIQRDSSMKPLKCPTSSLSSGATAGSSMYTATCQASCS

Test [4] is described as follows: qHTS of Nrf2 Activators: LOPAC Validation (AID 624149). The following applies: Nrf2/ARE reporter cell assay; series mostly up to 46.1 µM. The method, boiled down:
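AREc32_Fluc cells, 1000/well in OPTI-MEM with 5% FBS, grown overnight, then exposed to compounds for 24 hr at 37 deg C, 5% CO2. ARE-driven firefly luciferase read by Steady-Glo luminescence after 30 min at RT.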

The nature of test [5]: HTS Assay for Allosteric Antagonists of the Human D2 Dopamine Receptor: Hit Validation in HTRF (AID 624455).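 Note: stable D1 dopamine receptor cell line scored for blocking the D1 response.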 The following applies: Cells stably expressing D1 dopamine receptor, inhibition mode; series mostly up to 46.1 µM. The method, boiled down:
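Hit validation in cells stably expressing the D1 dopamine receptor, run in HTRF format. Compounds were tested for their ability to inhibit the D1-mediated response.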
(TR-FRET usually uses a lanthanide donor and a delayed reading to cut background.)

Unmarked numbers belong to inactive results. Records with an inconclusive call do not appear. Calls of active or inactive are those of the source. Calls come from the whole dose curve; as a rule, active = well fitted curve in the direction sought with a large enough effect; inconclusive = small, poorly fitted or top-dose-only effect, or another doubt; inactive = no such curve, though single readings can be large; an effect the other way counts as inactive or inconclusive.

Sequence of Glutaminase kidney isoform, mitochondrial (Homo sapiens) (O94925 whole entry, looked up, canonical isoform): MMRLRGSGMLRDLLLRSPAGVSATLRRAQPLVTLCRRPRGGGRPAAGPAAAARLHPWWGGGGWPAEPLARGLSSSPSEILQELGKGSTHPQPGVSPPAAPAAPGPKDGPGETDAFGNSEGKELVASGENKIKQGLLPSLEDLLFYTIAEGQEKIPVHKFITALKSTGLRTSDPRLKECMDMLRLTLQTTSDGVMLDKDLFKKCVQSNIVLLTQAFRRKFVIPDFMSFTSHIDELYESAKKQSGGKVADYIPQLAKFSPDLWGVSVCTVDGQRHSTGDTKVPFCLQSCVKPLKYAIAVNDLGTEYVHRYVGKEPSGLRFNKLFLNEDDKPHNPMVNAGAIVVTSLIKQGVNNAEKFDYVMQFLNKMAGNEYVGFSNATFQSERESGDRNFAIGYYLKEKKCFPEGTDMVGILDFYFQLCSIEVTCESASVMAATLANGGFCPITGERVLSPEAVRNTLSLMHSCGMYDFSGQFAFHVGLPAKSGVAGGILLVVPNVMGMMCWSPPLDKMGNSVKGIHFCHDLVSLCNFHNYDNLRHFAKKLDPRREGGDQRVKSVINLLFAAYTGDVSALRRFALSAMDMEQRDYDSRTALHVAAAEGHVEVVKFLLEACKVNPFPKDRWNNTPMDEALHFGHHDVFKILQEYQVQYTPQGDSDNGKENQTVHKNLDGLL

Turning to `CN=c1nc(-c2ccccc2)n(-c2ccccc2)s1`, the Potency entry in test [1] and in test [5] was “inactive” each time. Also, the Potency in test [2] is 8.49 µM (active). Further, the call in test [3] and in test [4] was inactive.
`Oc1cc(O)cc(/C=C/c2ccc(O)c(O)c2)c1`: the Potency in test [1] was 2 µM (active); in test [2], 13.5 µM (active). The compound was called inactive in test [3]. The Potency entry in test [5] was “inactive”.
`CCCCCCCCc1ccc(-c2ccc(C(=O)O)cc2)cc1`: the Potency entry in test [1], in test [2] and in test [5] was “inactive” throughout. Further, the compound was classed as inactive in test [3] and in test [4].
Regarding `Clc1ccc(N2CCN(Cc3cc4ccccn4n3)CC2)cc1`, the Potency entry in test [1], in test [2] and in test [5] was “inactive” throughout. Moreover, the result in test [3] and in test [4] was inactive.
Regarding `NCC1OC(O[C@H]2[C@H](O)[C@@H](OC3C(O)C(N)CC(N)C3OC3OC(CO)C(O)C(O)C3N)O[C@@H]2CO)C(N)C(O)C1O` (stereo partly specified), the Potency entry in test [1], in test [2] and in test [5] was “inactive” throughout. Further, the call in test [3] and in test [4] was inactive.
As to `O=C(/C=C/c1ccc(O)c(O)c1)OCCc1ccccc1`, the Potency in test [1] is 0.891 µM (active). Further, the Potency result in test [2] and in test [5] was “inactive” each time. Besides, the compound was classed as inactive in test [3].
As for `O=P(O)(O)C(Cl)(Cl)P(=O)(O)O`, the Potency entry in test [1], in test [2] and in test [5] was “inactive” in each case. Also, the compound was classed as inactive in test [3] and in test [4].
For the compound `C[N+]1(C)CCC(OC(=O)C(c2ccccc2)c2ccccc2)CC1`, the Potency result in test [1], in test [2] and in test [5] was “inactive” in each case. Besides, the compound was called inactive in test [3] and in test [4].
On to `OC[C@H]1O[C@@H](n2cnc3c(Nc4ccccc4)ncnc32)[C@H](O)[C@@H]1O`, for which the Potency result in test [1], in test [2] and in test [5] was “inactive” in each case. Moreover, the compound was classed as inactive in test [3] and in test [4].
In the case of `O=c1[nH]c2cc([N+](=O)[O-])c([N+](=O)[O-])cc2[nH]c1=O`, the Potency entry in test [1], in test [2] and in test [5] was “inactive” throughout. The compound was called inactive in test [3] and in test [4].
For `CC(=O)SCC[N+](C)(C)C`, the Potency entry in test [1], in test [2] and in test [5] was “inactive” throughout. For the same compound, the compound was called inactive in test [3] and in test [4].
`COc1ccc2c(c1)CCC1C2CC[C@@]2(C)C1CC[C@@H]2NCCCCCCN1C(=O)CCC1=O` (stereo partly specified): the Potency result in test [1], in test [2] and in test [5] was “inactive” each time. For the same compound, the compound was called inactive in test [3] and in test [4].
On to `Nc1nc(Cl)nc2c1ncn2[C@@H]1O[C@H](CO)[C@@H](O)[C@H]1O`, for which the Potency result in test [1], in test [2] and in test [5] was “inactive” throughout. In test [4], the call was inactive.
`COC(=O)c1c(C)[nH]c(C)c1C(=O)c1ccccc1Cc1ccccc1`: the Potency entry in test [1], in test [2] and in test [5] was “inactive” throughout. In addition, in test [4], the outcome was inactive.
Take `Cc1ccc(O)c(N=Nc2ccccc2)n1`: the Potency entry in test [1] and in test [5] was “inactive” throughout. In test [2], the Potency is 19 µM (active). Besides, in test [4], the call was inactive.
Consider `CC(C)CC(NP(=O)(O)O[C@@H]1O[C@@H](C)[C@H](O)[C@@H](O)[C@H]1O)C(=O)NC(Cc1c[nH]c2ccccc12)C(=O)O` (stereo partly specified), for which the Potency entry in test [1], in test [2] and in test [5] was “inactive” in each case. For the same compound, in test [4], the compound was called inactive.
Regarding `Cc1cc(NC(=O)Nc2ccc3c(ccn3C)c2)sn1`, the Potency result in test [1], in test [2] and in test [5] was “inactive” each time. In addition, the call in test [4] was inactive.
As to `CN(C)c1nc2c(Br)c(Br)c(Br)c(Br)c2[nH]1`, the Potency result in test [1], in test [2] and in test [5] was “inactive” in each case. Also, in test [4], the compound was classed as inactive.
For `CC(C)(C=O)Cc1cc(C(C)(C)C)c(O)c(C(C)(C)C)c1`, the Potency in test [1] was 2.51 µM (active). Besides, the Potency entry in test [2] and in test [5] was “inactive” each time. Further, the outcome in test [4] was inactive.
As for `CN(C)C(N)=NCCC[C@H](N)C(=O)O`, the Potency result in test [1], in test [2] and in test [5] was “inactive” in each case. Further, the outcome in test [4] was inactive.
With `OC[C@H]1O[C@@H](n2cnc3c(NC4CCCC4)ncnc32)[C@H](O)[C@@H]1O`, the Potency result in test [1], in test [2] and in test [5] was “inactive” throughout. The compound was called inactive in test [4].
Regarding `O=C(O)[C@@H]1C[C@H](C(=O)O)N1`, the Potency result in test [1], in test [2] and in test [5] was “inactive” in each case. Besides, in test [4], the compound was called inactive.
As for `CCCN(CC1CC1)c1nc(C)nc(Nc2c(Cl)cc(Cl)cc2Cl)c1Cl`, the Potency entry in test [1], in test [2] and in test [5] was “inactive” throughout. The compound was called inactive in test [4].
In the case of `O=C(CCCCCN1CCN(c2ccccc2-c2ccccc2)CC1)NC1CCCc2ccccc21` (stereo unspecified), the Potency result in test [1], in test [2] and in test [5] was “inactive” each time. The call in test [4] was inactive.
